# Data taken from the OligoGym collection.
# Target: CSGALNACT1
# Test: pooled miR-30 sensor sort-seq; sequence = guide strand
# Settings: shRNA
# Also: reference of the scale not given here.
row,Sequence,sensor-assay potency score (higher = more potent)
1,TTGGACTGCATGCACATCTTGT,-0.464
2,TTGATGTCCAGATCAAACCCAC,-0.21
3,TTGCTGTGGAGATACTTGCGAT,-1.14
4,ATATTGATGAAGTCTGACCGAT,-0.598
5,TAATTCAGTTACTTCCACCTGG,0.629
6,TTAAATTTCATAAACTACCAGT,-0.16
7,TATCTCGTGCCTGAACACCAGC,-0.848
8,TTAGCTGTGCAATACCACCTTC,-0.0505
9,TTAAACAATGAGTTTACTGTGA,-0.267

# Target: CSTF3
# Test: as above
# Settings: shRNA
row,Sequence,sensor-assay potency score (higher = more potent)
1,TTTGCTTAGAGCATAGGTCTGT,0.755
2,TTCTGGTATCTTCTCTTGCTTT,-0.975
3,TTGTTTTTTCTCAAGAACCATG,-1.15
4,TACTTGTTATAGTCTCTCCAGA,-0.878
5,TATAGAAGGAGCTACAACTGGG,0.225
6,TTGGTATCTTGCATCTTCGGAA,-0.546
7,TGAACTTGTATCTATCTACTAG,-0.0129
8,TTTCTTTGTAACTTGGTAGTTT,-0.139
9,TAAATCAATGTGCAAAACCTTC,-1.01
10,TTTTCTATCCACTTCATCTTTC,-0.135
11,TCGGATTAACACAACCTCGTTG,-0.511
12,TTGATCATCGGATTAACACAAC,-0.951
13,TTTGTTTCCAAGAACCTTGTAA,0.432
14,TTCTTCTTCAATAAAGTGCTTA,-0.0244
15,TTATTCTTTGATTTTCTGCATA,-0.891
16,TTTGTCTATAGGTTGATTCTGT,-0.133
17,TACTGCATTACTTTCCACGGGG,0.0681
18,TTCCATTCCAATTTTATCCAGT,-0.0677
19,TTGAATGCTGTAAACCGTCTTT,-0.262
20,TTTAGCTAAATGAATATTGATA,-0.643
21,TTCATCTGAATCCTCGTTGGGC,0.448
22,TAGCTGCTAGCTTAGCACGGGA,-0.406
23,TTTGGTATCTTGCATCTTCGGA,-0.026
24,TAGAGCATAGGTCTGTTCCGTA,0.181

# Target: CT47A1
# Test: as above
# Settings: shRNA
row,Sequence,sensor-assay potency score (higher = more potent)
1,TGCATCCTTCTCTTTTTCTTGT,-0.624
2,TGTTTTCTGCATCCTTCTCTTT,-1.05
3,ATTTAGTGACTTCCTCTGGGGC,-0.669
4,TCTGCGTCTGGTTCCTCTGTGG,-0.289
5,TTCTTCACCTTGTTTTCTGCAT,-0.231
6,TTGACGGTTCTCTATGAGGATG,-1.48
